Test results: PubChem BioAssay (Tox21)
Where “and” joins values, the source holds several entries; their conditions need not be identical. Identical values can stand only once. Inconclusive results are not listed. Entries that show only a call come without a potency. Calls of active or inactive are those of the source. Unless noted, calls follow the shape of the dose curve; as a rule, active = well fitted curve in the direction sought with a large enough effect in the repeat runs; inconclusive = weak or mixed curves; inactive = no such curve, though single readings can be large; an effect the other way counts as inactive or inconclusive.

Experiments:
[1] = qHTS assay to identify small molecule agonists of the RXR signaling pathway - cell viability counter screen (AID 1159529);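 also: HEK 293T cells carrying an RXR-alpha UAS beta-lactamase reporter; series mostly up to about 77 µM; nearly all actives have a fitted effect of over 50% in size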
Procedure, shortened: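 HEK 293T RXRa-bla cells, 2% CS-FBS; 5 h settle; cpd 16 h 37 C, 5% CO2; CellTiter-Glo 30 min RT, luminescence. Tetraoctyl ammonium bromide as positive control.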

[2] = qHTS assay to identify small molecule antagonists of the retinoid acid receptor (RAR) signaling pathway - cell viability counter screen (AID 1159551); also: nearly all actives have a fitted effect of over 35% in size
Procedure, shortened: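 Viability of C3RL4 cells is quantified from ATP by luminescence after 6 h treatment at 37 C with compounds and 1 uM retinol.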

[3] = qHTS assay to identify small molecule antagonists of the retinoic acid receptor (RAR) signaling pathway (AID 1159552; also: nearly all actives have a fitted effect of over 50% in size; also: potency is read from the fitted curve at half-maximal effect)
Procedure, shortened: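 Cells of the C3RL4 line were seeded, incubated overnight, then dosed with compounds in DMSO followed immediately by retinol (1 uM final). Six hours later luciferase detection reagent went in; signal was measured after 30 min at RT.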

[4] = qHTS assay to identify small molecule agonists of the retinoic acid receptor (RAR) signaling pathway (AID 1159553); also: potency is read from the fitted curve at half-maximal effect
Procedure, shortened: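 Compounds dissolved in DMSO were pinned onto C3RL4 cells seeded the previous day, and plates were held 6 hr at 37 C. RARE-driven luciferase output was then read by luminescence.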

[5] = qHTS assay to identify small molecule antagonists of the estrogen related receptor (ERR) signaling pathway - cell viability counter screen (AID 1224818);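 also: series mostly up to about 46 µM; viability measured after 17.5 h of compound exposure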
Procedure, shortened: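 Cytotoxicity check run alongside the ERR antagonist screen: cells exposed to test compounds 17.5 h at 37 C, viability taken as CellTiter-Fluor fluorescence intensity.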

[6] = qHTS assay to identify small molecule antagonists of the estrogen related receptor (ERR) signaling pathway (AID 1224819;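 also: luminescence from an ERR-driven luciferase reporter measured with One-Glo reagent; series mostly up to about 46 µM; nearly all actives have a fitted effect of over 50% in size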)
Procedure, shortened: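 ERR reporter cells were plated at 2,000 cells/well and left 6 h at 37 C/5% CO2 before pin-tool transfer of compounds in DMSO. After 18 h at 37 C, One-Glo was added and luminescence was read 30 min later at room temperature.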

[7] = qHTS assay to identify small molecule agonists of the estrogen related receptor (ERR) signaling pathway (AID 1224820)
Procedure, shortened: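 Luminescence readout (One-Glo, 30 min RT) from NTP-supplied ERR cell line exposed to compounds for 18 h at 37 C. Cells seeded 2,000 per well and pre-incubated 6 h before pin-tool compound transfer.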

[8] = system: estrogen-related receptor alpha (ERRalpha) with PGC-1alpha coactivator, human; assay: qHTS assay to identify small molecule antagonists of the estrogen related receptor signaling pathway with the pleiotropic PPARgamma coactivator (PGC) (AID 1224821; calls by dose curve;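 also: series mostly up to about 46 µM; lower luminescence signal means antagonism of PGC/ERR signalling; nearly all actives have a fitted effect of over 50% in size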)
Procedure, shortened: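 PGC/ERR reporter cells; 6 h pre-incubation 37 C/5% CO2; pin-tool compound in DMSO, 18 h 37 C; One-Glo added, 30 min RT; luminescence read. qHTS antagonist mode.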

[9] = qHTS assay to identify small molecule agonists of the estrogen related receptor signaling pathway with the pleiotropic PPARgamma coactivator (PGC) (AID 1224823)
Procedure, shortened: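 Luminescence readout (One-Glo, 30 min RT) from PGC/ERR cell line treated 18 h at 37 C with pin-tool-delivered DMSO compound solutions; cells plated 6 h before dosing. Quantitative HTS format.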

CC1=C(/C=C/C(C)=C/C=C/C(C)=C/C(=O)O)C(C)(C)CCC1
Potency [1]: inactive
outcome [2]: inactive
Potency [3]: inactive
Potency [4]: 19.4 nM (active) and 9.7 nM (active) and 84.1 nM (active)
outcome [5]: inactive

CN(C)C=O
Potency [1]: inactive
outcome [2]: inactive
Potency [3]: inactive
Potency [4]: inactive

N[C@@H](Cc1c[nH]c2ccc(O)cc12)C(=O)O
Potency [1]: inactive
outcome [2]: inactive
Potency [3]: inactive
Potency [4]: inactive
outcome [5]: inactive

CC(C)CC(C)CC(O)CC(C)C (stereo unspecified)
Potency [1]: inactive
outcome [2]: inactive
Potency [3]: inactive
Potency [4]: inactive

C[C@]12C[C@H](O)[C@H]3[C@@H](CCC4=CC(=O)CC[C@@]43C)[C@@H]1CC[C@@H]2C(=O)CO
Potency [1]: inactive
outcome [2]: inactive
Potency [3]: inactive
Potency [4]: inactive
outcome [5]: inactive

C[C@]12CC[C@@H]3c4ccc(O)cc4CC[C@H]3[C@@H]1CCC2=O
Potency [1]: inactive
outcome [2]: inactive
outcome [5]: inactive

COc1cc2c(c(OC)c1OC)-c1ccc(OC)c(=O)cc1[C@@H](NC(C)=O)CC2
outcome [2]: inactive
Potency [3]: inactive
Potency [4]: inactive
outcome [5]: inactive

O=C(O)CN(CC(=O)O)CC(=O)O
Potency [1]: inactive
outcome [2]: inactive
Potency [3]: inactive
Potency [4]: inactive

COC1=CC(=O)C[C@@H](C)[C@]12Oc1c(Cl)c(OC)cc(OC)c1C2=O
Potency [1]: inactive
outcome [2]: inactive
Potency [3]: 9.6 µM (active)
Potency [4]: inactive

Oc1cccc(O)c1
Potency [1]: inactive
outcome [2]: inactive
Potency [3]: inactive
Potency [4]: inactive

CCN(CC)CCOC(=O)c1ccc(N)cc1
Potency [1]: inactive
outcome [2]: inactive
Potency [3]: inactive
Potency [4]: inactive
outcome [5]: inactive
Potency [6]: inactive
outcome [7]: inactive
outcome [8]: inactive
outcome [9]: inactive

CN/C(=C\[N+](=O)[O-])NCCSCc1ccc(CN(C)C)o1
Potency [1]: inactive
outcome [2]: inactive
Potency [3]: inactive
Potency [4]: inactive
outcome [5]: inactive
